Assay outcomes deposited in PubChem BioAssay by several laboratories.
Rows were chosen to be rich in hits. Some 4.3% of all compounds tested hit in one or more screens of this group.
NALP1 inh: NALP1 inhibition; inhibition, % at 10 µM; S. cerevisiae NALP1/ASC/caspase-1 growth, X-gal OD620, 72 h; AID 2071; 280,000 compounds, 0.61% hits; in the data active = inhibition mostly above about 24%, no sharp cut-off; inactive = mostly below about 32%
Yeast superoxide: lowers age-related superoxide in aged yeast cells | S. cerevisiae aged cells, superoxide DHE fluorescence; hits give low values | superoxide response (% of plate mean), % at 10 µM | 330,000 compounds, 0.18% hits;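 active = superoxide response under a set limit, about three screen SD below normal, cut at about 65% in these data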;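 note: yeast aged for seven days with compound at 30 °C before DHE staining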
NR3A LBD binder: modulates the human NR3A ligand-binding domain; NR3A LBD differential scanning fluorimetry, Tm shift; 0% = protein alone, 100% = glycine-bound protein; Tm shift relative to glycine control, % at 25 µM; 340,000 compounds, 2.5% hits;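 active = melting temperature shift of at least 10% of the positive control shift, at one fixed dose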
UBC13 inh: inhibitors of human UBC13 polyubiquitin chain formation. P61088. TR-FRET. inhibition, % at 20 µM. 330,000 compounds, 0.47% hits; in the data active = inhibition above about 45%, passing the limit was not always enough
Target sequence (P61088 whole entry, looked up): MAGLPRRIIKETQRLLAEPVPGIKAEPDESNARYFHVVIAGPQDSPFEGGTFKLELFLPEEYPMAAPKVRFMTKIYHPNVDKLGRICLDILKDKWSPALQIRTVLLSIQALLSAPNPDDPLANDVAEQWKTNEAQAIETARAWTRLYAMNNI
dFosB act: activators of mouse delta FosB homodimer; AID 493131; P13346; purified delta FosB, TAMRA-CDK5 oligo fluorescence polarization; percent of positive-control signal above neutral wells; activation, % at 25 µM; 340,000 compounds, 0.99% hits;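 active = mean activation above about 17%, with every replicate also reaching it, limit read from the data, passing the limit was not always enough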
Large screens that a line does not name were inactive.

CC(=O)Nc1ccc(S(=O)(=O)N(C)CC(=O)OCC(=O)N(C)C2CCS(=O)(=O)C2)cc1 (stereo unspecified)	none (no result: NALP1 inh)
COc1ccc(/C=C/C(=O)OCC(=O)Nc2cc3oc4ccccc4c3cc2OC)cc1	none (no result: NR3A LBD binder, dFosB act)
COc1cccc2c1C1COC3C4CC(C(=O)O)C(C(C2)N13)N4C (stereo unspecified)	NR3A LBD binder 14 (no result: NALP1 inh, Yeast superoxide, UBC13 inh)
Cn1c(-c2cnn(-c3ccccc3)c2-n2cccc2)n[nH]c1=S	none
COc1ccc(S(=O)(=O)N2CCN(c3ccccc3OC)CC2)cc1	none
CCS(=O)(=O)c1nc(S(=O)(=O)c2ccc(Cl)cc2)c(N2CCC(O)CC2)s1	none
CCC(=O)Nc1nnc(SCC(=O)c2ccc3c(c2)Cc2ccccc2-3)s1	NR3A LBD binder 11
CC1CCc2sc(NC(=S)NC(=O)c3ccccc3)c(C#N)c2C1 (stereo unspecified)	NR3A LBD binder 22
CC(C)C(=O)Nc1ccc(C(=O)N/N=C/c2cc(Br)cc(Br)c2O)cc1	NR3A LBD binder 31.3
Cc1cc(NC(=O)c2ccc(F)cc2)n(C)n1	none
COc1cc2c(cc1NC(=O)c1ccncc1)oc1ccccc12	NR3A LBD binder 22.3
Cc1ccc2[nH]c(C(=O)N/N=C/c3ccccc3O)c(C)c2c1	NR3A LBD binder 19
O=C(CCn1c2c(c3ccccc31)CCCC2)NNC(=O)c1ccc([N+](=O)[O-])cc1	none
N/C(=N\OC(=O)c1cccc(Br)c1)c1ccccn1	none
CCOc1ccc(-c2c(C(=O)N/N=C/c3ccc(C)cc3)nnn2-c2nonc2N)cc1	dFosB act 33.5
O=C(Nc1cccc(Cl)c1)Nc1nnc(CC2=CCCCC2)s1	NR3A LBD binder 29
CCOc1ccccc1C1c2[nH]c3ccccc3c2C[C@H]2C(=O)N(C3CCN(Cc4ccccc4)CC3)CC(=O)N12 (stereo partly specified)	dFosB act 63
COc1ccc(-c2nn(-c3ccccc3)cc2/C=N/Nc2cccc(C(=O)O)c2)cc1	none (no result: Yeast superoxide, UBC13 inh)
CN(c1ccccc1C(=O)N1CCN(Cc2ccc3c(c2)OCO3)CC1)S(C)(=O)=O	NALP1 inh 36
COC(=O)CN1C(=S)N(c2ccc(Cl)cc2)C(=O)C1CC(=O)Nc1ccc(Cl)cc1 (stereo unspecified)	NR3A LBD binder 20
CCS(=O)(=O)Nc1ccc(NC(C)=O)cc1	NALP1 inh 36
Nc1ccccc1C(=O)NCc1ccc(Cl)cc1	NR3A LBD binder 12
O=C(CNc1cccc2ccccc12)N/N=C/c1ccccn1	none (no result: dFosB act)
CCN(CC)S(=O)(=O)c1cccc(C(=O)N/N=C/c2ccc([N+](=O)[O-])o2)c1	none
COc1ccc(C)cc1NC(=O)NNS(=O)(=O)c1ccc(NC(C)=O)cc1	none
CSc1ccccc1C(=O)Nc1ccc2c(c1)CCC2	NR3A LBD binder 10
O=S(=O)(Nc1cccc2ccccc12)c1cccs1	none
COC(=O)CN1C2=NCCCN2c2ccccc21	none
c1csc(C2Nc3cccc4cccc(c34)N2)c1	dFosB act 36.4
CCOc1ccc(S(=O)(=O)NCCC(=O)N(C)Cc2cccs2)cc1	none (no result: NALP1 inh)
COc1ccc(Cl)cc1NC(=O)C(C)OC(=O)c1ccc(NS(=O)(=O)c2ccc3[nH]c(=O)[nH]c3c2)cc1 (stereo unspecified)	NR3A LBD binder 18
O=C(c1ccccc1)C(CN1CCCCC1)c1ccccc1 (stereo unspecified)	none (no result: NALP1 inh, Yeast superoxide, UBC13 inh)
CCN(CC)CCN1C(=O)c2ccccc2NC1c1ccc(C)cc1 (stereo unspecified)	NR3A LBD binder 14
CCCCN(C)S(=O)(=O)c1ccc(C(=O)N(CCN(C)C)c2nc3ccc(C)cc3s2)cc1	none
C=CCc1c(C)c(C#N)c2nc3ccccc3n2c1NCCN(C)C	NALP1 inh 33.3
CC(C(=O)NCc1ccccc1)N1C(=O)c2ccccc2C1=O (stereo unspecified)	none
CCCCCCn1c(N2CCN(c3cccc(Cl)c3)CC2)nc2c1c(=O)[nH]c(=O)n2C	NR3A LBD binder 14
CC(C)Sc1nc2sc(-c3ccccc3)cc2c(=O)n1N	none
O=C(COC(=O)CCC(=O)c1ccc(F)cc1)NCc1ccccc1Cl	none (no result: NALP1 inh)
COc1ccccc1NS(=O)(=O)c1cccc(NC(=O)Nc2ccccc2)c1	NR3A LBD binder 22
S=C1NC2(CCCCC2)Nc2ccccc21	NR3A LBD binder 12, UBC13 inh inconclusive
Cc1cc(C(=O)N/N=C/c2ccc(OCc3ccccc3)cc2)c(C)o1	NR3A LBD binder 14
